PAFAH1B3 inh: blocks human PAF acetylhydrolase 1B catalytic subunit 3; AID 492972; recombinant PAFAH1B3, FP-rhodamine probe, fluorescence polarization; Q15102; inhibition, % at 3.39 µM; 340,000 compounds, 0.28% hits;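 active = inhibition above the screen-wide average of all tested compounds plus 3 SD, cut at about 25% in these data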;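 also: 0% = enzyme with DMSO only and 100% = wells lacking PAFAH1B3 protein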
PAFAH2 FP inh: inhibitors of human PAFAH2; inhibition, % at 3.39 µM; 340,000 compounds, 0.99% hits; Q99487; recombinant PAFAH2, FP-rhodamine activity probe, fluorescence polarization;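 active = inhibition above the mean over all tested compounds plus 3 SD, cut at about 30% in these data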;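 also: inhibitors block probe labeling of enzyme so polarization drops; 0% = enzyme with DMSO and 100% = wells lacking PAFAH2 protein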
PP1 inh: PP1-alpha (human) inhibition in PP5 counter-screen | purified PP1alpha, OMFP fluorescence | inhibition, % at 6.7 µM | AID 2235 | P62136 | 320,000 compounds, 0.9% hits;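 active = inhibition above the mean inhibition of all tested compounds plus 3 SD, computed separately for each screening campaign, cut at about 15% in these data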
Target sequence (P62136 whole entry, looked up): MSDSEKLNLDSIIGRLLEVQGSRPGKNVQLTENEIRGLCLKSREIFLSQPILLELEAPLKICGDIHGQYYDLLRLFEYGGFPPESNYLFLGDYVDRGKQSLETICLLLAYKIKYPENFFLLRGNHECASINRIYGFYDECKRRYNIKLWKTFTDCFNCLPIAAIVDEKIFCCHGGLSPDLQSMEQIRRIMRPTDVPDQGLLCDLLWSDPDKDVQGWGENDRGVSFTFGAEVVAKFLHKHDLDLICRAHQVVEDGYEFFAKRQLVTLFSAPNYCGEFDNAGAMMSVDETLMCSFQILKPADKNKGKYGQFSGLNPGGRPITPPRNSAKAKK
pPAFAH FP inh: inhibitors of human plasma PAF acetylhydrolase (pPAFAH); recombinant pPAFAH, FP-rhodamine probe fluorescence polarization; 330,000 compounds, 1.5% hits; inhibition, % at 3.39 µM; Q13093; AID 463082;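 active = inhibition above the mean inhibition across the screen plus 3 SD, cut at about 25% in these data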;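 also: inhibitors block binding of the rhodamine activity-based probe so polarization drops; 0% = enzyme with DMSO and 100% = wells lacking pPAFAH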
Target sequence (Q13093 whole entry, looked up): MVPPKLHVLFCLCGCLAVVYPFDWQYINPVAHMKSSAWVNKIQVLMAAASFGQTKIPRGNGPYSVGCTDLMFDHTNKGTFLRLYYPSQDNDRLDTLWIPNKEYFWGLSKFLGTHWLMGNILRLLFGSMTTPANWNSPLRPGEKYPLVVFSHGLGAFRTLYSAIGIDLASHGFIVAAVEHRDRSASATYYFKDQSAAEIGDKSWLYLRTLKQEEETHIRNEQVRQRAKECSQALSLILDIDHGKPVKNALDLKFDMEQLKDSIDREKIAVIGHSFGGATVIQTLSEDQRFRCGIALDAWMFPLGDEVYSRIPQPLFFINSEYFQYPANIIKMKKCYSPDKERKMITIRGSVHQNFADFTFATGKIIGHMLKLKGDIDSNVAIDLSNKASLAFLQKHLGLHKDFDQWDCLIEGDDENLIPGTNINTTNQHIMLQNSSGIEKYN
PAFAH1B2 FP inh: inhibitors of human PAFAH1B2; recombinant PAFAH1B2, FP-rhodamine activity probe, fluorescence polarization; inhibition, % at 3.39 µM; 340,000 compounds, 1.2% hits;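 active = inhibition above the mean of all tested compounds plus 3 SD, cut at about 24% in these data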;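 also: 0% = enzyme with DMSO and 100% = wells lacking PAFAH1B2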
PP5 primary: inhibitors of human protein phosphatase 5 (PP5). P53041. purified PP5c, OMFP substrate fluorescence. inhibition, % at 6.7 µM. 320,000 compounds, 0.18% hits. AID 1987;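 active = inhibition above the campaign's mean inhibition across all tested compounds plus 3 SD, cut at about 9.5% in these data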;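 also: 0% = DMSO only and 100% = 100 µM cantharidin control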
PAFAH1B3 conf FP: confirmation of human PAFAH1B3 inhibitors; shares compounds with PAFAH1B3 inh; recombinant PAFAH1B3, FP-Rh activity-based probe, fluorescence polarization; inhibition, % at 3.39 µM; 390 compounds, 30% hits; AID 493032;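 active = average inhibition over triplicate runs above the hit cutoff set in the earlier primary screen, cut at about 25% in these data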;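 also: 0% = enzyme with DMSO and 100% = wells lacking PAFAH1B3 protein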
* = called active by the depositor. Most compounds without a hit are left out; they make up all but 3.4% or so of the library.

How did CCN(c1ccccc1)c1cc2ccccc2c(=O)[nH]1 do in these assays?
PAFAH1B3 inh: 26.2*; PAFAH2 FP inh: 6.5; PP1 inh: -2.6; pPAFAH FP inh: 2.8; PAFAH1B2 FP inh: 12.8; PP5 primary: 4.1; PAFAH1B3 conf FP: 8.5

Results for CCOC(=O)C1=C(c2ccccc2)N=c2s/c(=C\c3cc(OC)c(OC)c(OC)c3)c(=O)n2C1c1cccs1 (stereo not drawn) ?
PAFAH1B3 inh: 1.7; PAFAH2 FP inh: -6.6; PP1 inh: 0.2; pPAFAH FP inh: -4.9; PAFAH1B2 FP inh: -4.7; PP5 primary: 2.7

Results for C/C(=N\NC(=O)c1cc(-c2cccc([N+](=O)[O-])c2)n[nH]1)c1ccccc1O ?
PAFAH1B3 inh: 26.4*; PAFAH2 FP inh: -5.3; PP1 inh: 12.3; pPAFAH FP inh: 18.8; PAFAH1B2 FP inh: 6.4; PP5 primary: 1.1; PAFAH1B3 conf FP: 13.7

How did CC(=O)N1CCn2c3c(c(=O)c4cc(C)ccc42)CCC31 (stereo not drawn) do in these assays?
PAFAH1B3 inh: 40.9*; PAFAH2 FP inh: -2.2; PP1 inh: 5.3; pPAFAH FP inh: 12.9; PAFAH1B2 FP inh: 9.9; PP5 primary: 2.4; PAFAH1B3 conf FP: 16.2

What do the screens show for `Cc1cccc(Cn2nnc3c2C(=O)c2ccccc2C3=O)c1`?
PAFAH1B3 inh: 30.3*; PAFAH2 FP inh: 6.9; PP1 inh: 3.4; pPAFAH FP inh: 0.8; PAFAH1B2 FP inh: 9.7; PP5 primary: 1.6; PAFAH1B3 conf FP: 9.4

What do the screens show for `CCCC[n+]1ccn(C2=C([O-])c3ccccc3C(=O)/C2=N\S(=O)(=O)c2ccccc2)c1`?
PAFAH1B3 inh: 35.6*; PAFAH2 FP inh: 10.3; PP1 inh: -2.8; pPAFAH FP inh: -4.3; PAFAH1B2 FP inh: 12.9; PP5 primary: 0.4; PAFAH1B3 conf FP: 26.5*

How did COCCCNC(=S)N1CCCN(c2nc3cc(C)c(C)cc3cc2C#N)CC1 do in these assays?
PAFAH1B3 inh: 26.2*; PAFAH2 FP inh: 2.0; PP1 inh: -0.1; pPAFAH FP inh: -0.7; PAFAH1B2 FP inh: 9.7; PP5 primary: 2.4; PAFAH1B3 conf FP: 4.0

What do the screens show for `CCCNC(=O)c1ccc2c(=O)c(O)c(-c3ccc(C)cc3)[nH]c2c1`?
PAFAH1B3 inh: 26.8*; PAFAH2 FP inh: -20.0; PP1 inh: 0.8; pPAFAH FP inh: 14.8; PAFAH1B2 FP inh: 10.2; PP5 primary: -1.6; PAFAH1B3 conf FP: 6.5

How did O=C(CC(C(=O)O)P(=O)(c1ccccc1)c1ccccc1)c1ccc(Br)cc1 (stereo not drawn) do in these assays?
PAFAH1B3 inh: 2.1; PAFAH2 FP inh: 12.4; PP1 inh: -0.4; pPAFAH FP inh: 4.4; PAFAH1B2 FP inh: 0.1; PP5 primary: -2.6

What do the screens show for `CCOC(=O)c1c(C)oc2c1c(C=NCc1ccccn1)c(O)c1ccccc12`?
PAFAH1B3 inh: 56.1*; PAFAH2 FP inh: 15.6; PAFAH1B2 FP inh: 13.0; PAFAH1B3 conf FP: 16.5

Results for O=C(CN1CCc2ccccc2C1)Nc1ccc(F)cc1F ?
PAFAH1B3 inh: 0.8; PAFAH2 FP inh: -2.3; PP1 inh: -3.5; pPAFAH FP inh: 1.3; PAFAH1B2 FP inh: 4.1; PP5 primary: 0.3

Results for C=CCc1cccc(/C=N/NC(=O)CNc2cccc3ccccc23)c1O ?
PAFAH1B3 inh: 26.0*; PAFAH2 FP inh: -29.7; PP1 inh: 4.5; pPAFAH FP inh: 15.8; PAFAH1B2 FP inh: 8.7; PP5 primary: 2.6; PAFAH1B3 conf FP: 16.9

What do the screens show for `COc1cccc([C@@H]2CC=C(C(=O)O)[C@H](c3ccccc3F)N2S(=O)(=O)c2ccc(C)cc2)c1`?
PAFAH1B3 inh: 16.9; PAFAH2 FP inh: -8.8; PP1 inh: -0.8; pPAFAH FP inh: 0.9; PAFAH1B2 FP inh: 8.7; PP5 primary: -2.2

How did CCC(C)n1c(NC(=O)c2ccccc2)c(C#N)c2nc3ccccc3nc21 (stereo not drawn) do in these assays?
PAFAH1B3 inh: 34.6*; PAFAH2 FP inh: -2.0; PP1 inh: 5.2; pPAFAH FP inh: 13.7; PAFAH1B2 FP inh: 2.2; PP5 primary: 5.6; PAFAH1B3 conf FP: 8.0

What do the screens show for `CC(C)NCC(O)(c1ccc(Cl)cc1)c1ccc(Cl)cc1`?
PAFAH1B3 inh: 28.6*; PAFAH2 FP inh: -5.4; PP1 inh: -3.6; pPAFAH FP inh: 1.0; PAFAH1B2 FP inh: 5.5; PP5 primary: 2.0; PAFAH1B3 conf FP: 7.3

Results for Cn1ccsc1=NC(=O)c1ccc(Cl)c([N+](=O)[O-])c1 ?
PAFAH1B3 inh: 2.2; PAFAH2 FP inh: -1.7; PP1 inh: 2.5; pPAFAH FP inh: 4.3; PAFAH1B2 FP inh: 6.0; PP5 primary: 2.3

What do the screens show for `COc1ccccc1NC(=S)N(CCc1ccc(OC)c(OC)c1)Cc1ccccn1`?
PAFAH1B3 inh: 4.3; PAFAH2 FP inh: 1.0; PP1 inh: 0.8; pPAFAH FP inh: -3.0; PAFAH1B2 FP inh: 1.1; PP5 primary: 2.8

Results for CCOC(=O)c1ccccc1N1C(=O)CSC1=S ?
PAFAH1B3 inh: 38.0*; PAFAH2 FP inh: -0.1; PP1 inh: -2.9; pPAFAH FP inh: -0.9; PAFAH1B2 FP inh: -2.2; PP5 primary: -1.9; PAFAH1B3 conf FP: 37.9*

What do the screens show for `CCC(=O)Oc1ccc(C/C(=N\O)c2ccc(O)cc2O)o1`?
PAFAH1B3 inh: 27.4*; PAFAH2 FP inh: 17.6; PP1 inh: 1.9; pPAFAH FP inh: 19.5; PAFAH1B2 FP inh: 16.3; PP5 primary: 1.8; PAFAH1B3 conf FP: 37.8*

Results for CCOC(=O)c1c2c(n(C)c1C)C(=O)C(=O)c1ccc(Br)cc1-2 ?
PAFAH1B3 inh: 36.2*; PAFAH2 FP inh: 21.5; PP1 inh: 4.6; pPAFAH FP inh: -3.4; PAFAH1B2 FP inh: 8.1; PP5 primary: 2.1; PAFAH1B3 conf FP: 20.9

Results for NNc1nccc(Nc2ccccc2C(=O)O)n1 ?
PAFAH1B3 inh: 28.3*; PAFAH2 FP inh: 25.0; PP1 inh: 3.2; pPAFAH FP inh: 9.4; PAFAH1B2 FP inh: 18.0; PP5 primary: 2.6; PAFAH1B3 conf FP: 12.3

How did Cc1ccccc1NC(=O)CSC1=C(C#N)C(c2ccsc2)CC(=O)N1 (stereo not drawn) do in these assays?
PAFAH1B3 inh: 5.0; PAFAH2 FP inh: -2.3; PP1 inh: -3.4; pPAFAH FP inh: 0.3; PAFAH1B2 FP inh: -2.1; PP5 primary: 1.4

What do the screens show for `c1ccc(C(c2ccccc2)c2noc(CN3CCN(C4CCCC4)CC3)n2)cc1`?
PAFAH1B3 inh: 2.2; PAFAH2 FP inh: 1.1; PP1 inh: 3.2; pPAFAH FP inh: 3.0; PAFAH1B2 FP inh: 4.9; PP5 primary: -0.5

What do the screens show for `COCCNC(=O)/C(C#N)=C/c1ccc(OC(=O)c2cccs2)c(OC)c1`?
PAFAH1B3 inh: 25.6*; PAFAH2 FP inh: 2.5; PAFAH1B2 FP inh: 0.7; PAFAH1B3 conf FP: 11.6

Results for CC(C)Oc1cc(NC(=O)CS(=O)CC(=O)N(C)C)c(Cl)cc1Cl (stereo not drawn) ?
PAFAH1B3 inh: 2.3; PAFAH2 FP inh: -5.6; PP1 inh: -2.4; pPAFAH FP inh: 0.1; PAFAH1B2 FP inh: 3.6; PP5 primary: 3.4

How did O=C(COC(=O)CNC(=O)c1ccccc1F)Nc1ccc2c(c1)OCCO2 do in these assays?
PAFAH1B3 inh: 1.9; PAFAH2 FP inh: -0.1; PP1 inh: -1.8; pPAFAH FP inh: 5.0; PAFAH1B2 FP inh: -0.2; PP5 primary: -2.7

What do the screens show for `COc1ccc(Cn2c(O)c(/C=N/NC(=O)c3cccnc3)c3ccccc3c2=O)cc1`?
PAFAH1B3 inh: 25.7*; PAFAH2 FP inh: 19.3; PAFAH1B2 FP inh: 13.4; PAFAH1B3 conf FP: 18.4

Assay outcomes from PubChem.
